Results on seven compounds are retold here after PubChem BioAssay (NCI).

Some test systems named below: DU-145 prostate; K-562 leukemia; MALME-3M melanoma; MDA-MB-231 breast; RXF 393 renal; SF-268 CNS; SF-295 CNS; SF-539 CNS; UACC-257 melanoma; M14 melanoma; HCT-15 colon; HT29 colon; SNB-75 CNS; SNB-19 CNS; U251 CNS; PC-3 prostate; SK-MEL-5 melanoma; UACC-62 melanoma; LOX IMVI melanoma; SK-MEL-28 melanoma.
What all share (test): NCI-60 one-dose screen, 48 h (100 = growth as untreated, 0 = no growth, -100 = all killed)
Common to all, as to conditions: 10 µM unless noted

SMILES strings stand for the structures. The panel holds about 83,000 compounds, 20% with a hit somewhere; the sample as a whole holds those more often.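 A percent growth of 40 corresponds to 60% growth inhibition; 0 means no net growth; -100 means all cells died. Active threshold: below 10.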 A number with no mark means an inactive call. The source made the active and inactive calls.

In the case of `CC(=O)c1sc2sc(C(C)=O)c(C)c2c1C`, the growth in the test with DU-145 prostate is 111%; in the test on K-562 leukemia it was 95.5%; in the test with MALME-3M melanoma, 126%; in the test on MDA-MB-231 breast, 101%; in the test on RXF 393 renal, 93%; in the test on SF-268 CNS, 97.1%. The growth with SF-295 CNS is 105%; with SF-539 CNS it was 85.1%; with UACC-257 melanoma, 81.3%; in the test on M14 melanoma, 107%; in the test on HCT-15 colon it was 105%; in the test on HT29 colon, 79.4%. The growth is 90.6% with SNB-75 CNS; 105% with SNB-19 CNS; 93.9% in the test with U251 CNS; 77.7% in the test on PC-3 prostate; 98.2% in the test with SK-MEL-5 melanoma; 75% in the test on UACC-62 melanoma. The growth in the test on LOX IMVI melanoma is 95.6%; with SK-MEL-28 melanoma, 100%.

With `CC/C=C\CCC/C=C1/C(=O)C=C[C@@H]1C/C=C\CCCC(=O)OC`, the growth in the test on DU-145 prostate was 60.4%; in the test on K-562 leukemia, 0.856% (active); in the test on MALME-3M melanoma, 34.1%; with MDA-MB-231 breast it was 15.3%; in the test on RXF 393 renal, 96.4%; with SF-268 CNS, 31%. Besides, the growth was 74.2% in the test with SF-295 CNS; 95.4% in the test on SF-539 CNS; 69.7% in the test with UACC-257 melanoma; 1.66% (active) in the test on M14 melanoma; 4.07% (active) with HCT-15 colon; -1.77% (active) with HT29 colon. The growth with SNB-75 CNS was 82.7%; in the test on SNB-19 CNS, 50.2%; in the test with U251 CNS, 19.7%; with PC-3 prostate, 32.8%; with SK-MEL-5 melanoma it was -32% (active); in the test with UACC-62 melanoma, -14.2% (active). Further, the growth with LOX IMVI melanoma was -70.8% (active); in the test with SK-MEL-28 melanoma, 61.3%.

In the case of `COc1ccc(C(O)c2cc3c(N)c(C(=O)Nc4cccc(Cl)c4C)sc3nc2C)cc1` (stereo not given), the growth is 3.08% (active) with DU-145 prostate; 6.61% (active) in the test on K-562 leukemia; 41.7% with MALME-3M melanoma; 1.27% (active) in the test with MDA-MB-231 breast; 33.7% in the test on RXF 393 renal; 13.2% in the test on SF-268 CNS. The growth in the test with SF-295 CNS was 17.4%; in the test with SF-539 CNS it was -4.61% (active); in the test on UACC-257 melanoma it was 44.1%; with M14 melanoma, 7.3% (active); in the test with HCT-15 colon, 10.8%; with HT29 colon, -7.84% (active). The growth with SNB-75 CNS was -11.4% (active); in the test with SNB-19 CNS, 39%; in the test with U251 CNS it was 11.1%; in the test with PC-3 prostate, 16.7%; in the test with SK-MEL-5 melanoma, -53.7% (active); with UACC-62 melanoma it was 24.6%. Further, the growth in the test with LOX IMVI melanoma is 22%; in the test on SK-MEL-28 melanoma, 57.7%.

For `COc1cc2nc3sc(C(=O)Nc4ccc(C(=O)OC(C)C)cc4)c(C(=O)Nc4ccc(Cl)cc4C)n3c(=O)c2cc1OC`, the growth with DU-145 prostate was 13.2%; in the test with K-562 leukemia it was 56.4%; in the test with MALME-3M melanoma it was 43.9%; with MDA-MB-231 breast it was 86.9%; in the test with RXF 393 renal, 83.8%; in the test with SF-268 CNS it was 64.5%. Besides, the growth is 42% with SF-295 CNS; 104% with SF-539 CNS; 118% in the test with UACC-257 melanoma; 77.7% with M14 melanoma; 93.7% in the test on HCT-15 colon; 41.2% with HT29 colon. Also, the growth was 48% with SNB-75 CNS; 96.9% in the test with SNB-19 CNS; 66.3% in the test on U251 CNS; 30.2% in the test on PC-3 prostate; 73% with SK-MEL-5 melanoma; 67.6% in the test on UACC-62 melanoma. Also, the growth with LOX IMVI melanoma was 69.7%; in the test with SK-MEL-28 melanoma, 101%.

As to `COc1ccc(C(=O)/C=C/c2ccc(N3CCCCC3)cc2)cc1OC`, the growth with DU-145 prostate is 95.4%; in the test on K-562 leukemia it was 76%; in the test on MALME-3M melanoma, 104%; in the test on MDA-MB-231 breast it was 91.8%; with RXF 393 renal it was 107%; in the test with SF-268 CNS, 95.3%. The growth in the test with SF-295 CNS was 95.2%; with SF-539 CNS, 98.2%; in the test on UACC-257 melanoma, 82.8%; in the test on M14 melanoma, 89.4%; with HCT-15 colon, 94.9%; with HT29 colon it was 95.1%. The growth was 84.3% in the test with SNB-75 CNS; 91.3% with SNB-19 CNS; 95.6% with U251 CNS; 81% in the test with PC-3 prostate; 90.4% in the test on SK-MEL-5 melanoma; 75.3% with UACC-62 melanoma. In addition, the growth was 97.1% in the test with LOX IMVI melanoma and 102% with SK-MEL-28 melanoma.

`CC[N+]1(CC)CC[N+]2(CCCC(C)CC2)CC1` (stereo not given): the growth with DU-145 prostate was 111%; with K-562 leukemia, 107%; with MALME-3M melanoma, 97.6%; with MDA-MB-231 breast it was 106%; in the test with RXF 393 renal, 113%; with SF-268 CNS, 108%. Moreover, the growth with SF-295 CNS was 98.8%; in the test on SF-539 CNS, 99.2%; in the test on UACC-257 melanoma, 98.2%; in the test on M14 melanoma, 106%; in the test with HCT-15 colon, 104%; in the test with HT29 colon it was 99.7%. The growth in the test with SNB-75 CNS was 115%; in the test with SNB-19 CNS, 102%; in the test with U251 CNS it was 111%; in the test on PC-3 prostate, 96.6%; in the test with SK-MEL-5 melanoma, 104%; with UACC-62 melanoma, 100%. The growth is 105% in the test on LOX IMVI melanoma and 104% with SK-MEL-28 melanoma.

Regarding `CCc1n(Cc2ccc3ccccc3n2)cc[n+]1Cc1ccc2ccccc2n1`, the growth was 51.7% with DU-145 prostate; 24.9% in the test on K-562 leukemia; -9.45% (active) with MALME-3M melanoma; 31.1% in the test with MDA-MB-231 breast; 46.6% with RXF 393 renal; 29.6% with SF-268 CNS. Further, the growth with SF-295 CNS is 64.7%; in the test with SF-539 CNS, 24.5%; in the test with UACC-257 melanoma, -16.5% (active); with M14 melanoma, 46.6%; with HCT-15 colon it was 92.2%; in the test on HT29 colon it was -4.83% (active). The growth in the test on SNB-75 CNS was 29.5%; in the test with SNB-19 CNS, 20.9%; in the test with U251 CNS, 12.3%; with PC-3 prostate it was 19%; in the test with SK-MEL-5 melanoma, -36.3% (active); with UACC-62 melanoma, 12.4%. Besides, the growth with LOX IMVI melanoma is 26.1%; with SK-MEL-28 melanoma, 15.9%.
